This note sets out measurements from PubChem BioAssay AID1814 (Broad Institute, 2009).

The whole screen tested about 300,000 compounds, of which about 22,000 (7.3%) were called active. Not shown: some 2% with an inconclusive outcome. Many of the other results were omitted from the sample, so actives are more common in it than they were. A number with no mark means an inactive call. No stated cut-off is given here; in the data, active means activity score below about -60%; inconclusive means mostly about -28% to -61%; inactive means positive scores.

The nature of the assay: Activators working through SNCA 5'UTR binding (MLPCN) (AID 1814). The settings on record: alpha-synuclein 5'UTR reporter, activators screen; stronger effect = lower value; tested at 7.5 µM.
Turning to `c1ccc(CN=C2Nc3ccccc3CS2)nc1`, the activity score was -111% (active). For `O=C(CN1C(=O)C2C3C=CC(C3)C2C1=O)Nc1nc(-c2ccccn2)cs1` (stereo not drawn), the activity score was 82.4%. For the molecule `CN(C)c1ccc(/C=C/C(=O)c2ccc(O)cc2)cc1[N+](=O)[O-]`, the activity score is -203% (active). On to `CC(C)(C)c1ccc(C(=O)CSc2ncn[nH]2)cc1`, for which the activity score is -158% (active). With `Nc1cc(N)nc(SCc2cccc(F)c2)n1`, the activity score is -147% (active). On to `Cc1ccc(N/N=C2\COC(C)(C)CC2=O)cc1`, for which the activity score was -141% (active).

`O=c1c(-c2cccc(Cl)c2)c[nH]n1-c1ccccc1`: the activity score is -74.9% (active). For `COc1cc2ccccc2cc1C(=O)Nc1nc(C)c(C(C)=O)s1`, the activity score is -106% (active). Turning to `O=C(c1cc(-c2ccc(O)cc2)on1)N1CCCc2ccccc21`, the activity score is -95.6% (active). With `Cc1cc2nc(SCCN3CCOCC3)[nH]c2cc1C`, the activity score was -115% (active).

As to `CCS(=O)(=O)Nc1ccc(C(=O)NCCSc2ccccc2)cc1`, the activity score is -92.6% (active). `O=C(Nc1ccc([N+](=O)[O-])cc1)OCCc1ccccn1`: the activity score is -144% (active). For `Cc1cc(O)c(NC(=O)c2ccc(C)c([N+](=O)[O-])c2)cc1C`, the activity score was -110% (active).

On to `O=C(NCCc1ccccc1)c1ccc2c(c1)N(Cc1ccccc1)CCS2`, for which the activity score was -105% (active).

For the molecule `O=C(Nc1ccc2c(c1)OCO2)C1CC(c2c(F)cccc2Cl)=NO1` (stereo not drawn), the activity score is -147% (active). In the case of `O=C(Nc1ccccc1)Nc1ccc(C(F)(F)F)cn1`, the activity score was -120% (active). As to `CN1CCN(/N=C/c2ccc(-c3ccc([N+](=O)[O-])cc3)o2)CC1`, the activity score is -128% (active).

Take `COc1ccc(-c2csc(NC(=O)COC(=O)c3ccc(Br)o3)n2)cc1`: the activity score is -106% (active). Regarding `Cc1cc(C(=O)N/N=C/c2ccccc2[N+](=O)[O-])c(C)o1`, the activity score is -112% (active).

Take `C/C(=C\c1ccco1)CN1CCC(N2CCC(C(=O)N3CCOCC3)CC2)CC1`: the activity score is -135% (active). Take `Cc1ccsc1/C=N/Nc1ccc(Cl)nn1`: the activity score was -101% (active). As for `c1ccc(Nc2nc(-c3ccncc3)cs2)nc1`, the activity score was -108% (active). For `O=C(Cc1c(F)cccc1Cl)Nc1ncc([N+](=O)[O-])s1`, the activity score is -133% (active). To `O=C1N=C(N2CCCC2)S/C1=C\c1cccc(Br)c1` belongs -122% (active). `c1ccc(-c2ccc(OCCN3CCOCC3)cc2)cc1`: the activity score was -93.6% (active). Take `CC(=O)N1CCC(C(=O)Nc2nc(-c3ccccc3)ns2)CC1`: the activity score was -82.9% (active).

For the molecule `Cc1cc(C)c(C#N)c(SCC(=O)Nc2ccccc2)n1`, the activity score is -212% (active). Take `COc1ccc(-c2csc(-c3cccs3)n2)cc1OC`: the activity score was -154% (active). For `COc1ccc(/C=C/C(=O)Nc2c(C)nn(C)c2C)cc1COc1ccc(Br)cc1`, the activity score was 50.9%. To `C/C(=N\NS(=O)(=O)c1ccc(Cl)cc1)c1ccc(NC(=O)c2ccco2)cc1` belongs -87.4% (active); to `COc1ccc(C(=O)Nc2cc(C)c(NC(=O)c3ccccc3OC)cn2)cc1`, -115% (active). The value for `CN(C)CCCN(C(=O)c1ccc(S(=O)(=O)N2CCCCCC2)cc1)c1nc2ccc(Br)cc2s1` was 75.3%; that for `CCSc1nnc(-c2cc3c(s2)-c2ccccc2CC3)o1` was -102% (active); that for `CCCCC(O)(CCCC)C(=O)NN(C(=O)CCl)c1ccccc1` was -67.8% (active). Turning to `Cc1cccc(N=C2NN=C(c3c[nH]c4ccccc34)CS2)c1`, the activity score was -102% (active). As to `Cc1ccsc1/C=C1\SC(N2CCOCC2)=NC1=O`, the activity score is -73% (active).

With `C=CCn1c(=NC(=O)c2cccs2)sc2cc(NC(C)=O)ccc21`, the activity score is -164% (active). `Cc1cccc(NC(=S)Nc2ccc(Br)cc2)c1`: the activity score is -106% (active). The value for `Cc1nc(NC(=O)c2ccc3c(c2)OCCO3)ccc1Br` was -116% (active); that for `COc1cccc(OCc2cc(C(=O)N3CCN(C(=O)c4ccco4)CC3)no2)c1` was -121% (active). On to `COc1ccc(NC(=O)Nc2cccc3cccnc23)cc1`, for which the activity score is -211% (active).

Take `CCCCOC(=O)c1[nH]c(C)c(C(=O)OC)c1C`: the activity score is -134% (active).

As for `COCCN(C(=O)c1ccco1)c1nnc(-c2ccc(OC)cc2)s1`, the activity score was -68.7% (active). In the case of `COC(=O)c1c(NC(=O)COc2ccc(Cl)cc2Cl)sc2c1CC(C)(C)NC2(C)C`, the activity score is 102%. For the molecule `O=S(=O)(Nc1ccc2nc(-c3ccco3)[nH]c2c1)c1ccccc1`, the activity score is -181% (active). The value for `CC1=CC(=C(C#N)c2nc3ccccc3s2)C=C(C)N1c1ccc(F)cc1F` was -123% (active). On to `Cc1sc2ncnc(Sc3nc4ccccc4s3)c2c1C`, for which the activity score is -71% (active).

For the molecule `CSc1ccccc1OCc1cc(C(=O)N2C[C@H]3CC[C@H]2C3)no1`, the activity score was -85.5% (active). As for `Cc1nc2ccccc2nc(=O)c1NNc1ccc([N+](=O)[O-])cc1`, the activity score was -109% (active). `COc1ccc(/C=C/C(=O)Nc2ccc(C34CC5CC(CC(O)(C5)C3)C4)cc2)cc1OC`: the activity score is 76.5%. For `COC(=O)c1sc(N2CCN(Cc3ccccc3)CC2)nc1N`, the activity score is -67.9% (active).

Consider `C/C(=N\NC(=O)c1cccnc1)c1ccc(-c2ccccc2)cc1`, for which the activity score was -92.7% (active).

Take `NS(=O)(=O)c1ccccc1NC(=O)c1c(O)c2ccccc2[nH]c1=O`: the activity score is -64.6% (active). Regarding `CC(=O)N(C)c1ccc(NC(=O)Nc2cccc3ccccc23)cc1`, the activity score was -70.7% (active). Regarding `CS(=O)(=O)Nc1ccc(C2=NN(S(C)(=O)=O)C(c3cccs3)C2)cc1` (stereo not drawn), the activity score is -69.5% (active). The value for `CCOC(=O)c1cccc(NC(=O)c2ccc(F)cc2F)c1` was -127% (active); that for `O=C(CSc1nc2ccccc2[nH]1)c1cccs1` was -160% (active); that for `N/C(=N\OC(=O)Cc1ccc([N+](=O)[O-])cc1)c1ccccn1` was -161% (active). To `O=C(Nc1ccn(Cc2ccccc2)n1)c1cccc(F)c1` belongs -95.8% (active); to `O=C1c2ccccc2NC(c2ccccc2O)N1NS(=O)(=O)c1ccccc1` (stereo not drawn), -64.1% (active).

With `CCOc1cc2[nH]c(=S)n(Cc3ccc(C(=O)N4CCN(C)CC4)cc3)c(=O)c2cc1OCC`, the activity score was 86.1%.

As for `COc1cc(/C=C2/C(=O)ON=C2C)ccc1OCc1ccccc1F`, the activity score is -183% (active). Take `CN(Cc1ccco1)S(=O)(=O)c1nnc(NC(=O)c2ccccc2)s1`: the activity score is -95.2% (active). The value for `O=C(Nc1ccc([N+](=O)[O-])cc1)C1CC12CCC2` (stereo not drawn) was -78.2% (active). As to `O=C(c1ccc(F)cc1)n1c(=S)nc2ccccn21`, the activity score was -171% (active). The value for `c1ccc(-c2csc(N3CCc4ccccc4C3)n2)cc1` was -117% (active); that for `CCn1c2ccccc2c2cc(NC(=O)C/C(C)=N/NC(=O)c3ccccc3N)ccc21` was -110% (active). The value for `O=C(c1ccc(Cl)cc1)N1N=C(c2ccccn2)CC1(O)C(F)(F)F` (stereo not drawn) was 68.6%.

On to `CC12CCC(C(=O)N(NC(=O)c3ccccc3O)C1=O)C2(C)C` (stereo not drawn), for which the activity score is 67.6%. For the molecule `Cc1nn2c3cc(N4CCOCC4)ccc3nc2c2ccccc12`, the activity score was -149% (active). To `CCOC(=O)c1sc(-c2cccc([N+](=O)[O-])c2)cc1N` belongs -129% (active). Consider `CCOc1ccc2c(c1)C(c1ccc(C)cc1)=NNC(c1ccc(C)cc1)=N2`, for which the activity score is -63.3% (active). For the molecule `CC(=O)c1cccc(NC(=O)Nc2ccc(C)cc2)c1`, the activity score was -144% (active). On to `CCCCC(=O)Nc1nc(C)c(-c2csc(Nc3ccc(Cl)cc3)n2)s1`, for which the activity score was -62.8% (active). `CCCOc1ccccc1C1CC(=O)Nc2cc3c(cc21)OCO3` (stereo not drawn): the activity score is 111%. In the case of `COc1ccc(C(=O)Nc2sc(C)c(C)c2CN2CCOCC2)cc1`, the activity score is -83.7% (active).

On to `O=C(OCC(=O)c1c[nH]c2ccccc12)c1cccc(O)c1`, for which the activity score is -220% (active).

With `O=C(NC1CCCC1)c1cc(-c2ccccc2)on1`, the activity score was -324% (active). To `COc1ccc(NC(=O)CCS(=O)(=O)c2cc3c(cc2Cl)NC(=O)CO3)cc1OC` belongs -91.8% (active); to `CC[C@H]1CN2CCc3cc(OC)c(OC)cc3[C@@H]2C[C@@H]1C[C@H]1NCCc2cc(OC)c(OC)cc21`, 109%. In the case of `CC(=O)Nc1cccc(-c2cnc3ccccc3n2)c1`, the activity score was -207% (active).

Take `COc1cc(/C=C2/C(=O)ON=C2C)ccc1OCc1cccc(F)c1`: the activity score was -149% (active).

Consider `NC(=O)COc1ccc(C23CC4CC(CC(C4)C2)C3)cc1`, for which the activity score is -101% (active). Consider `COc1ccc(C)c(Cn2c(-c3nonc3N)nc3ccccc32)c1`, for which the activity score was 76.2%. In the case of `Cc1cccn2c(=O)c3cc(C(=O)NCCN4CCOCC4)c(=N)n(Cc4cccnc4)c3nc12`, the activity score is 97%. Take `Cc1cccc(C(=O)OC(C)CN2CCN(C)CC2)c1` (stereo not drawn): the activity score is -64.7% (active). The value for `COc1ccc(-c2cn3ccsc3n2)cc1` was -105% (active). The value for `O=C(NCCSc1ccccc1)c1ccco1` was -162% (active); that for `CCn1c(CNc2ccc(OC)cc2)nnc1SCC(=O)c1ccc(OC)cc1` was -63.6% (active); that for `Cc1csc(NC(=O)Nc2ccccc2[N+](=O)[O-])n1` was -255% (active). Consider `O=C(/C=C/c1ccco1)Nc1ccc(Oc2ccccc2)cc1`, for which the activity score was -217% (active). With `COc1ccc(C(=O)/C=C/c2ccc(-c3ccccc3)cc2)cc1CSCC(=O)O`, the activity score was -90% (active). To `COc1ccc(Nc2oc(-c3ccccc3Cl)nc2C#N)cc1` belongs -108% (active); to `COc1cc(OC)cc(C(=O)NCC(=O)OCc2csc(-c3ccccc3)n2)c1`, -73.7% (active); to `C/C(=N\NC(=O)Cc1ccc(Cl)cc1)c1ccccn1`, 85.6%. With `N#C/C=C\Oc1ccc(Cl)cc1N`, the activity score is -166% (active). For `Cc1cnc(NC(=O)c2ccc(Cl)nc2)s1`, the activity score was -97.1% (active). Consider `O=C(CN1CCCCCC1)Nc1ccc(Br)cc1Br`, for which the activity score was -101% (active). `COc1ccc(NC(=O)c2sccc2SCC#N)cc1`: the activity score was -77.3% (active). The value for `C/C(=N\Nc1nc2ccccc2[nH]1)c1cccs1` was -116% (active). For `Cc1ccc(-n2ncc3c(Nc4cccc(C(=O)O)c4)ncnc32)cc1`, the activity score is -200% (active). Turning to `Cc1cccc(NC(=O)COc2ccc(Br)cc2C)n1`, the activity score was -210% (active). For `O=C(CN1C(=O)COc2ccccc21)Nc1ccc(F)cc1`, the activity score was -126% (active).
